{"source": "ChEMBL document CHEMBL4888484", "about": "“Replenishing the malaria drug discovery pipeline: Screening and hit evaluation of the MMV Hit Generation Library 1 (HGL1) against asexual blood stage Plasmodium falciparum ,using a nano luciferase reporter read-out” (2022)", "note": "The whole screen tested about 4,800 compounds, of which about 420 (8.8%) showed an effect of 50% or more. The sample as a whole holds a higher share of strong results than the screen did."}
{"system": "Plasmodium falciparum", "experiment": "Confirmatory screen in NF54 nanoGlo assay, in single point, at 2uM, 72h", "format": "functional, Erythrocyte", "conditions": "timepoint 72 hour", "units": {"% Inhibition": "%"}}
{"smiles": "CN(CCCNC(=O)Cc1n[nH]c(=O)c2ccccc12)Cc1ccccc1", "% Inhibition": -2}
{"smiles": "CN(c1ccc(Br)cc1)S(=O)(=O)c1ccc2c(c1)CCN2C(=O)C1CCC1", "% Inhibition": -7}
{"smiles": "CCO[C@H]1C[C@H](NC(=O)Nc2ccc(F)c(C3CC3)c2)C1", "% Inhibition": 2}
{"smiles": "Nc1noc2cc(C(F)(F)F)cnc12", "% Inhibition": 4}
{"smiles": "COc1cccc(NC(=O)Cn2c(=O)n(C)c(=O)c3sc(N4CCCC4)nc32)c1", "% Inhibition": 0}
{"smiles": "CNc1nc(Nc2ccc3c(c2)OCCO3)nc2ccccc12", "% Inhibition": 95}
{"smiles": "COc1ccc(N(Cc2ccc(F)cc2)S(=O)(=O)c2ccc3nncn3c2)cc1", "% Inhibition": -13}
{"smiles": "Cn1ccc(NC(=O)C(=O)N2CC[C@H](c3ccco3)C2)n1", "% Inhibition": -1}
{"smiles": "Cc1cccc(NS(=O)(=O)c2ccc3c(c2)Cc2cc(S(=O)(=O)Nc4cccc(C)c4)ccc2-3)c1", "% Inhibition": 10}
{"smiles": "O=C(N[C@@H]1CN(Cc2ccccn2)CCC[C@H]1O)c1ccc(OCc2ccccc2)cc1", "% Inhibition": 30}
{"smiles": "Oc1ccc(-c2nnc(-c3ccc(O)cc3)nn2)cc1", "% Inhibition": 51}
{"smiles": "CCS(=O)(=O)N1CCN(c2nc(Cc3ccc(C)cc3)nc3c2c(C)nn3-c2ccccc2)CC1", "% Inhibition": -3}
{"smiles": "COc1nccnc1N(C(C)=O)S(=O)(=O)c1ccc(NC(C)=O)cc1", "% Inhibition": -13}
{"smiles": "CCOc1cc(-c2cc(-c3ccccc3O)nc3ccc4ccccc4c23)cc(Br)c1O", "% Inhibition": 91}
{"smiles": "CCN1CCN(C(=O)c2ccccc2N2CCC(NC(=O)c3cccc(Br)c3)CC2)CC1", "% Inhibition": 44}
{"smiles": "CC1=N[C@H](N2CCN(c3ccccc3)CC2)NC(O)=C1", "% Inhibition": -12}
{"smiles": "Cc1ccc(C(=O)Nc2c(C(N)=O)sc3nc(C(F)F)cc(C4CC4)c23)cc1", "% Inhibition": -16}
{"smiles": "COC[C@H](NCCc1cc(F)cc2c1OCOC2)C1CC1", "% Inhibition": 63}
{"smiles": "Cc1ccc(S(=O)(=O)N2CCN(S(C)(=O)=O)C2)cc1", "% Inhibition": 0}
{"smiles": "Cn1ccnc(N[C@@H](COc2ccccc2F)c2ccccc2)c1=O", "% Inhibition": -7}
{"smiles": "CN1CCC[C@H](C(=O)Nc2nc(C3CC3)cs2)C1", "% Inhibition": -12}
{"smiles": "COc1ccccc1CNC(=O)c1cn(CC2(O)CCN(Cc3ccccc3)CC2)nn1", "% Inhibition": -3}
{"smiles": "CC(C)CCn1c(=O)c2sccc2n(CC(=O)N(C)c2ccccc2)c1=O", "% Inhibition": 5}
{"smiles": "CC(C)c1nc(C(=O)Nc2[nH]c(=O)ncc2F)cs1", "% Inhibition": 92}
{"smiles": "Cc1cc(CS(=O)(=O)NCCOc2ccc(Cl)cc2)on1", "% Inhibition": 2}
{"smiles": "COc1cc(NC(=O)CN2C(=O)N[C@](C)(c3ccc4c(c3)OCCO4)C2=O)c(OC)cc1Cl", "% Inhibition": 2}
{"smiles": "Cc1ccc(C(=O)Nc2ccc(N3CCN(c4c(F)c(F)c(F)c(F)c4F)CC3)cc2)c(Cl)c1", "% Inhibition": 10}
{"smiles": "COc1cccc(Cn2nc3ccc(S(=O)(=O)N4CCCC4)cn3c2=O)c1", "% Inhibition": 2}
{"smiles": "CCC[N+]1(CC#C[C@@](O)(c2ccccc2)C(C)(CC)CC)CCCCC1", "% Inhibition": 48}
{"smiles": "O=C(c1ccco1)N1CC(n2cnnc2[C@@H]2CCCO2)C1", "% Inhibition": -2}
{"smiles": "COc1ccc2ccccc2c1C(=O)Nc1ccc(N2CCN(C)CC2)c(Cl)c1", "% Inhibition": 5}
{"smiles": "CC(c1ccccc1)N1C(=O)c2ccccc2C1c1c[nH]c2ccccc12", "note": "(stereo not given)", "% Inhibition": 23}
{"smiles": "COCCOc1ccc2c(n1)CCN(C(=O)c1ccc(OC)c(OC)c1)C2", "% Inhibition": -12}
{"smiles": "Cc1cc(NC(=O)c2ccc(COc3ccc4ccccc4c3)o2)nn1C", "% Inhibition": -3}
{"smiles": "Cc1c(C)n(C[C@H](O)Cn2c(C(F)(F)F)nc3ccccc32)c2c(Cl)cccc12", "% Inhibition": -6}
{"smiles": "Cc1n[nH]c(C)c1NC(=O)C1=NO[C@@H](CNC(=O)OC(C)(C)C)C1", "% Inhibition": 0}
{"smiles": "CCCCC[C@H](C)NC(=O)CCC(=O)Nc1cccnc1", "% Inhibition": -11}
{"smiles": "O=C(NC1CCN(Cc2ccco2)CC1)c1ccco1", "% Inhibition": -9}
{"smiles": "CC(C)(C)CC(=O)Nc1ccc2c(c1)C(N1CCCCC1)=Nc1ccccc1O2", "% Inhibition": -13}
{"smiles": "COc1cccc(Cn2nccc2NC(=O)C2CCOCC2)c1OC", "% Inhibition": -3}
{"smiles": "Cc1nc2sc(C(=O)Nc3ccc4ccccc4c3)c(N)c2c(C)c1C", "% Inhibition": 2}
{"smiles": "N[C@H]1COc2ccc(Br)cc2C1=O", "% Inhibition": -3}
{"smiles": "COc1cc(Cl)c(C)cc1NC(=O)c1nc2cc(C)c(C)cc2n(C)c1=O", "% Inhibition": -3}
{"smiles": "Cc1cc(Br)ccc1N1CC[C@@H](C(=O)NC2CC2)C1=O", "% Inhibition": 2}
{"smiles": "CN(c1nc2c(cnn2C)c(=O)[nH]1)C1CCCC1c1ccc(C(F)(F)F)cc1", "note": "(stereo not given)", "% Inhibition": 6}
{"smiles": "CN(c1ncc(S(=O)(=O)c2ccccc2)c(N)n1)C1CCCCC1", "% Inhibition": -9}
{"smiles": "OC1CCC(Nc2cncc(-n3cccn3)n2)CC1", "note": "(stereo not given)", "% Inhibition": -2}
{"smiles": "O=C(c1ccccc1)n1c(=O)n(C(=O)c2ccccc2)c2ccccc21", "% Inhibition": 6}
{"smiles": "C[C@@H](C1CC1)N(C)S(=O)(=O)Cc1cc(Cl)cc(Cl)c1", "% Inhibition": -3}
{"smiles": "O=S(=O)(Cc1ccno1)NCCc1ccccc1OC(F)F", "% Inhibition": 2}
{"smiles": "COc1ccc(OC)c(S(=O)(=O)N2C[C@H]3CCCC(=O)N[C@H]3C2)c1", "% Inhibition": -4}
{"smiles": "O=C(Nc1cccc2cccnc12)N1CCOCC1CC(O)c1cccs1", "note": "(stereo not given)", "% Inhibition": 0}
{"smiles": "CN(C)c1nc(N)cc(-c2cccc3cccnc23)n1", "% Inhibition": 44}
{"smiles": "CC(=O)Nc1cccc(C#CCN2CCN(c3ccc(F)cc3)CC2)c1", "% Inhibition": -5}
{"smiles": "O=C(Cc1ccccc1)Nc1c2c(nc3c1CCC3)CCCC2", "% Inhibition": 3}
{"smiles": "Cc1cc2nc(C)c(=O)n(Cc3ccc(C(=O)NCCN4CCCC[C@@H]4C)cc3)c2cc1C", "% Inhibition": 17}
{"smiles": "CCN1CCN(c2cccc(NC(=O)c3ccc4[nH]c5ccccc5c(=O)c4c3)c2)CC1", "% Inhibition": 93}
{"smiles": "Oc1ccc([C@@H](c2cn(-c3nc(-c4ccc(Cl)cc4)cs3)nc2-c2ccccc2)c2c(-c3ccccc3)nn(-c3nc(-c4ccc(Cl)cc4)cs3)c2O)cc1", "% Inhibition": 6}
{"smiles": "C[C@@H](NC(=O)Nc1ccc(Cl)c(Cl)c1)C(=O)O", "% Inhibition": 5}
{"smiles": "Cc1ccc(S(=O)(=O)c2c(NS(=O)(=O)c3ccc(F)cc3)n(CCc3ccccc3)c3nc4ccccc4nc23)cc1", "% Inhibition": 100}
{"smiles": "Cc1noc2nc(C3CC3)cc(C(=O)N3CCC[C@H](C)CC3)c12", "% Inhibition": -11}
{"smiles": "Clc1ccccc1-c1c[nH]c([C@@H]2CCCN2)n1", "% Inhibition": 5}
{"smiles": "Cc1cccc2ncnc(N(C)[C@@H](C)Cc3ccc(O)cc3)c12", "% Inhibition": 79}
{"smiles": "COc1ccc(CC(=N)Nc2cc3cc(OC)c(OC)cc3c(Cc3ccc(OC)c(OC)c3)n2)cc1OC", "% Inhibition": 80}
{"smiles": "O=C(CNC1=NC(=O)C(c2ccccc2)(c2ccccc2)N1)NCc1ccc(F)cc1", "% Inhibition": -1}
{"smiles": "Cc1ccc(Cn2cnc(NC(=O)CCn3c(=O)cc(C(F)F)c4cn(C)nc43)n2)cc1", "% Inhibition": -8}
{"smiles": "Cc1nn(-c2nc3ccccc3[nH]2)c(O)c1Cc1ccccc1", "% Inhibition": 2}
{"smiles": "CC(C)(C)c1ccc(C(=O)N[C@H]2C[C@@H]3CC[C@H]2C3)cc1", "% Inhibition": 8}
{"smiles": "Cc1nnc([C@@H]2COCCN2Cc2csc(C)c2)o1", "% Inhibition": 0}
{"smiles": "Cc1csc(NC(=O)NCCc2cc(F)cc3c2OCOC3)n1", "% Inhibition": -14}
{"smiles": "Cc1ccc(Cn2ccn3nc(-c4ccc5c(c4)OCO5)cc3c2=O)cc1C", "% Inhibition": -9}
{"smiles": "COc1ccc2[nH]c3c(c2c1)CCN(C(=O)c1ccc(C)c(C)c1)[C@@H]3c1ccccc1OC", "% Inhibition": 84}
{"smiles": "COc1ccc(S(=O)(=O)Nc2c(C)ccc3nsnc23)cc1OC", "% Inhibition": 4}
{"smiles": "Cc1cc(C(=O)NCc2ccncc2)no1", "% Inhibition": -11}
{"smiles": "Cc1ccc(-c2c[n+](-c3ccc(OC(F)F)cc3)c3n2CCCCC3)cc1", "% Inhibition": 67}
{"smiles": "Nc1c(-c2ccccc2)nsc1C(=O)NCc1ccc(F)cc1", "% Inhibition": -2}
{"smiles": "c1ccc(Oc2ccnc(NCC34COCCN3CCOC4)n2)cc1", "% Inhibition": -10}
{"smiles": "Cc1occc1C(=O)NC1(c2ccccc2)CCOCC1", "% Inhibition": -5}
{"smiles": "C#CCN(C(=O)c1cnn(CC(C)C)c1C(F)F)c1nccs1", "% Inhibition": -1}
{"smiles": "CCOc1cccc(-c2ccc3nc(-c4cccc(OC)c4)c(CCC(=O)NCCc4ccc(OC)c(OC)c4)n3c2)c1", "% Inhibition": 23}
{"smiles": "CCOC(=O)c1c(CN2CCCC2)n(C)c2cc(-c3cccnc3)c(O)c(Cn3ccnc3)c12", "% Inhibition": 60}
{"smiles": "C[n+]1ccc(-c2ncc(-c3ccccc3)o2)c2ccccc21", "% Inhibition": 75}
{"smiles": "Cc1nsc2ncc(C(=O)N3CCC(C)CC3)c(N3CCC(C(=O)Nc4cc(F)ccc4F)CC3)c12", "% Inhibition": 60}
{"smiles": "CC(=O)Nc1ccc(NC(=O)CN2CCCN(c3cncc(F)c3)CC2)cc1", "% Inhibition": -1}
{"smiles": "COc1nn(C)cc1C(=O)N1CCC[C@H](Oc2cccnn2)C1", "% Inhibition": 1}
{"smiles": "CC(C)(C)OC(=O)N1CCc2ncn(Cc3ccc(F)cc3)c(=O)c2C1", "% Inhibition": -7}
{"smiles": "O=C(Cc1ccccc1F)N1CC(n2cnnc2C2CCOCC2)C1", "% Inhibition": -14}
{"smiles": "CC1CCC(NC(=O)C(c2ccccc2)c2ccccc2)CC1", "note": "(stereo not given)", "% Inhibition": 10}
{"smiles": "CC(NCC(O)Cn1c(-c2ccccc2)c(-c2ccccc2)c2ccc3ccccc3c21)c1ccccc1", "note": "(stereo not given)", "% Inhibition": 88}
{"smiles": "Cc1cc2nc(C)c(=O)n(CCC(=O)NCCCN(C)C3CCCCC3)c2cc1C", "% Inhibition": 0}
{"smiles": "CC1(C)OCc2cc(CNc3ccc4oc(=O)[nH]c4c3)ccc2O1", "% Inhibition": 93}
{"smiles": "COc1ccc(F)c(NC(=O)N(CCO)C(C)C)c1", "% Inhibition": 5}
{"smiles": "Cc1ccc(S(=O)(=O)Nc2cc3nc4ccccc4nc3n2CCc2ccccc2)cc1", "% Inhibition": 100}
{"smiles": "CCCNC(=O)CNC(=NC1CC1)NCc1ccccc1C", "% Inhibition": -3}
{"smiles": "CCNC(=O)c1nc(-c2ccncc2)cs1", "% Inhibition": -21}
{"smiles": "Cc1cc(CN2C(=O)NC3(CCCCC3)C2=O)no1", "% Inhibition": -4}
{"smiles": "Cc1ccc(NCc2ncccn2)cc1OCC1CCCCC1", "% Inhibition": 1}
{"smiles": "CN1CCN(Cc2cc3cc4c(cc3nc2-c2ccc(Cl)cc2)OCO4)CC1=O", "% Inhibition": 53}
{"smiles": "O=C(NCc1cccc(C(F)(F)F)c1)c1csc(C(=O)NC2CCCC2)n1", "% Inhibition": -14}
{"smiles": "Cc1cc(N(CCO)C2CC2)nc(C2CC2)n1", "% Inhibition": -8}
